# Hits are enriched below; roughly 2.2% of the tested compounds scored in any of these assays.
# HepG2 tox = kills HepG2 cells in TGF-b inhibitor counter-screen; AID 588856; Potency, µM (series often up to 46.1 µM), for inactives: top-dose activity change, negative = cytotoxicity, hits mostly cytotoxic; hit rate 0.76% among 410,000; HepG2 CAGA-GFP viability, ATP luminescence, 18 h; further: potency means the concentration at half of the fitted maximal effect
#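 CellTiter-Glo luminescence gave cytotoxicity after 18 hours at 37 degrees C. The cells were HepG2 CAGA-GFP in 1% FBS DMEM, stimulated with 500 pg/mL TGF-beta after compound addition. %Activity was normalised to no-cell wells (complete cell-killing) and DMSO (no toxicity), and curves were fitted and classified.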
# TGFb inhibitor = TGF-b pathway inhibition. AID 588855. Potency, µM (top dose mostly 46.1 µM), inactives show at the highest dose activity, negative = inhibition, usual class: inhibitors. hit rate 1.2% among 410,000. HepG2 CAGA-GFP TGF-b/SMAD3 reporter, GFP fluorescence, 18 h; TGF-beta stimulated, 500 pg/mL final; further: potency means the concentration at half of the fitted maximal effect; on the % scale 0 is the no-effect control and ±100 the full control effect; nearly all actives have a fitted effect of over 65% in size
#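 Per well, imaged GFP fluorescence of HEPG2 CAGA-GFP cells gives the signal; cells get compound, then TGF-beta (500 pg/mL final), 18 h at 37 degrees C; %Activity versus -TGF-beta and +DMSO controls.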
# ATXN2 expr inh = inhibitors of ATXN2 expression; HEK-293 ATXN2-luciferase reporter, luminescence, 24 h; Potency, µM (top dose mostly 57 µM), without a hit: at the top dose activity change, negative = inhibition, most hits filed as inhibitors; hit rate 0.72% among 360,000; AID 1745845; further: potency means the concentration at half of the fitted maximal effect; on the % scale 0 is the no-effect control and ±100 the full control effect; nearly all actives have a fitted effect of over 55% in size
#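 ATXN2-luciferase reporter cells (luciferase flanked by upstream and downstream ATXN2 gene portions) were treated 24 h at 37 °C with compounds at up to 57 uM. SteadyGlo luminescence gave expression; GF-AFC fluorescence gave viability.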
# LDHA block = inhibitors of human lactate dehydrogenase A; hit rate 0.15% among 480,000; P00338; purified LDHA, NADH/diaphorase-resazurin fluorescence; active compounds read low; activity change, % (values are at about 110 or 230 µM); in the data active means activity change below about -30%; inconclusive means mostly about -25% to -30%;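 further: plate controls were DMSO wells for no effect and wells without enzyme for full effect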
#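 Remaining NADH was detected by diaphorase (0.133 mg/mL) converting 37 µM resazurin to fluorescent resorufin, read at 0 and 20 minutes. The preceding 5-minute room-temperature reaction used 2 nM LDHA, 0.2 mM sodium pyruvate and 0.06 mM NADH at pH 7.4.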
# S2 tox = reduces viability in counter-screen for ATXN expression inhibitors; hit rate 0.49% among 400,000; AID 651635; S2 cells (HEK-293 line with an ATXN2-luciferase reporter) viability, CellTiter-Fluor protease fluorescence, 24 h; Potency, µM (top dose mostly 56.7 µM), most hits filed as cytotoxic; further: potency means the concentration at half of the fitted maximal effect; nearly all actives have a fitted effect of over 40% in size
# mIDH1 inhibitor = inhibitors of human mutant IDH1 R132H | O75874 | IDH1-R132H enzyme, NADPH consumption, diaphorase/resazurin fluorescence | Potency, µM (top dose mostly 76.6 µM), without a hit: top-dose activity change, negative = inhibition, actives largely listed as inhibitors | hit rate 0.093% among 390,000 | AID 602179; further: potency means the concentration at half of the fitted maximal effect; on the % scale 0 is the no-effect control and ±100 the full control effect; nearly all actives have a fitted effect of over 65% in size
# Target sequence (O75874 whole entry R132H, stated change not applied): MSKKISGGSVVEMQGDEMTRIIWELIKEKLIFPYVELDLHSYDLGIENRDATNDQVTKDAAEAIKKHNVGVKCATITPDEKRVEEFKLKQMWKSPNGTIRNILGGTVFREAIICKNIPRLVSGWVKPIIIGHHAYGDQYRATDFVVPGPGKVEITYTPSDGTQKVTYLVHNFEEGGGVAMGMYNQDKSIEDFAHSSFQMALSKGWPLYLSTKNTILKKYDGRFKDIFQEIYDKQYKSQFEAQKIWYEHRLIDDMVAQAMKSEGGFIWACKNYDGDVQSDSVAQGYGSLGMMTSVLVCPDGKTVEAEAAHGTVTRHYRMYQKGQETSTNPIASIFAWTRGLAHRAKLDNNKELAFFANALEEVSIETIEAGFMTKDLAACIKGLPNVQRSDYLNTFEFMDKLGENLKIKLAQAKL
#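 IDH1-R132H (0.5 ug/mL) preincubated 30 min with compound, then NADPH (0.016 mM) and alpha-KG (2 mM) added; 80 min at RT, pH 7.5. Remaining NADPH coupled via diaphorase/resazurin to fluorescence (540/590 nm); concentration-response curves normalized to no-enzyme control.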
# Numbers without * were called inactive; i = inactive; u = inconclusive; x = no result given; ! = not confirmed by another sample; [ ] = dose if it differs, or a comment. Unless noted, the call rests on the fitted dose curve; in most records, active means well fitted curve in the direction sought with a large enough effect; inconclusive means small, poorly fitted or top-dose-only effect, or another doubt; inactive means no such curve, though single readings can be large; an effect the other way counts as inactive or inconclusive.
SMILES,HepG2 tox,TGFb inhibitor,ATXN2 expr inh,LDHA block,S2 tox,mIDH1 inhibitor
Cc1c(C=O)c2ccccc2n1Cc1ccccc1F,-40%,1.1µM*,-18%,-5,i,-7%
CCN(CC)C(=O)c1ccc(NC(=O)CCn2nc(-c3ccc(C)cc3)c3ccccc3c2=O)cc1,-22%,0%,x,-7,x,-26%
COc1cccc(Nc2nc(C(N)Cc3ccc(F)cc3)cs2)n1 (stereo not drawn),-73%,u,25µM*,-8,u,x
NC(Cc1ccc(Cl)cc1)c1csc(Nc2ccccn2)n1 (stereo not drawn),-106%,u,22µM*,5,u,x
COc1ccc(-c2nc(CN3C(=O)CN=C(c4ccccc4)c4cc(Cl)ccc43)c(C)o2)cc1,-7%,u,u,-3,x,-27%
O=C(NCc1ccc2c(c1)CCN2C(=O)c1ccccc1)Nc1cccc(C(F)(F)F)c1,-10%,2.8µM*,x,-7,x,4%
NC(N)=Nc1ccc2[nH]c3c(c2c1)C[C@@]1(O)[C@H]2Cc4ccc(O)c5c4[C@@]1(CCN2CC1CC1)[C@H]3O5,-53%,14µM*!,-10%,-13,u,-9%
Cc1cccc(NC(=O)Cn2cc(C(=O)c3ccccc3)c3ccccc32)c1,-18%,10µM*,x,-6,x,-16%
CC(=O)[O][Hg][c]1ccccc1,x,x,4.5µM*,x,4.5µM*,x
CC(C)CC1C(=O)N2CCC[C@H]2[C@]2(O)O[C@](NC(=O)[C@@H]3C=C4c5cccc6[nH]c(Br)c(c56)C[C@H]4N(C)C3)(C(C)C)C(=O)N12 (stereo partly drawn),-25%,u,x,0,x,x
CCOc1ccc(N=Cc2c(O)n(-c3cc(C)cc(C)c3)c(=O)[nH]c2=O)cc1,-11%,1%,5%,-6,i,-22%
CN1C(=O)/C(=C/c2cccn2-c2ccc3ccccc3c2)C(=O)NC1=S,-51%,16µM*,u,9,x,4%
CC(C)CCn1c(=O)c(C(=O)Nc2ccccc2S(N)(=O)=O)c(O)c2ccccc21,-16%,20µM*,-37%,-1,i,-13%
C=CC[C@H](CC(=O)N(CCO)Cc1ccccc1)C(=O)NC[C@H](OC(=O)[C@@H](CC=C)CC(=O)OC(C)(C)C)c1ccccc1,-20%,u,u,10,25µM*,-4%
Clc1ccc(C[n+]2c(-c3ccccc3)cc(-c3ccccc3)cc2-c2ccccc2)cc1,-82%,u,u,1,10µM*,0%
CN1CC[C@]23c4c5ccc(O)c4OC2[C@H](O)C=CC3[C@H]1C5 (stereo partly drawn),0%,-2%,-7%,-3,i,3%
O=C1OCc2cc(N=Nc3c(O)[nH]c(=O)[nH]c3=O)ccc21,26%,-1%,-14%,-5,u,-2%
CC(N)Cc1cccs1 (stereo not drawn),x,x,x,5,x,x
CCN(CC)C(=O)c1ccc(NC(=O)COc2ccc(-c3nn(C)c(=O)c4ccccc34)cc2)cc1,-13%,10µM*,u,3,i,7%
COc1cc(CN2CCN(C(=O)COc3ccc4ccccc4c3)CC2)cc(OC)c1O,x,x,x,37,x,x
CCCCCCn1c(N)c(C(=O)NCCN2CCOCC2)c2nc3ccccc3nc21,-89%,16µM*,-15%,3,i,5%
